High-throughput results deposited in PubChem BioAssay by The Scripps Research Institute Molecular Screening Center.
An excerpt weighted towards active compounds, which were near 1.3% of everything screened.
eLon inh: inhibitors of E. coli Lon protease, primary screen, biochemical, fluorescence polarization; P0A9M0; AID 602123, 2011; purified E. coli Lon protease; inhibition, % at 7.94 µM; actives 0.42% (n = 360,000); in the data active means inhibition above about 13%, passing the limit was not always enough;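 further: 0% = enzyme with probe and DMSO and 100% = no enzyme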
Rin1 Abl inh: inhibitors of Rin1-Abl protein binding, primary screen, biochemical, TR-FRET. inhibition, % at 7.35 µM. actives 0.4% (n = 360,000). Tyrosine-protein kinase ABL1 (Homo sapiens) + Ras and Rab interactor 1 (Homo sapiens), …; in the data active means inhibition above about 5%, passing the limit was not always enough
PKA-R1A act: activators of PKA-R1A holoenzyme, primary screen, biochemical, fluorescence polarization, Cy5-IP20, bovine R1A, mouse PKAc; AID 504707, 2011; activation, % at 11.4 µM; actives 0.083% (n = 340,000); PKA-R1A dissociation; scaled: DMSO 0%, 113 µM cGMP 100%;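 active means percent activation above the mean of all tested compounds plus 3 SD, cut at about 19% in these data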;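 further: higher means more PKAc released from R1A so a rise in polarization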
IDE cell inh: human IDE inhibitors in live cells, primary screen, fluorescence polarization, HEK cells, FAbetaB substrate. Insulin-degrading enzyme (Homo sapiens), P14735. inhibition, % at 5.59 µM. actives 0.41% (n = 320,000). FAbetaB cleavage. AID 434962, 2010;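 active means percent inhibition above the average of all tested compounds plus 3 SD, set per screening campaign, cut at about 16% in these data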;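 further: IDE supplied by intact live HEK cells; FP after avidin binding of uncleaved biotin substrate so inhibition keeps polarization high; 0% = DMSO wells and 100% = 60 µM reference IDE inhibitor Ii1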
PKA-R2B act: activators of PKA-R2B holoenzyme, primary screen, biochemical, fluorescence polarization, Cy5-IP20, human; cAMP-dependent protein kinase catalytic subunit beta (Homo sapiens) + cAMP-dependent …; PKA-R2B holoenzyme dissociation; R2B truncated from residue 108, S112A mutant; 0% DMSO only, 100% 113 µM cGMP; activation, % at 11.4 µM; actives 0.079% (n = 340,000);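 active means activation above a cutoff set at the mean over all compounds plus 3 SD, cut at about 18% in these data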;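 further: higher means more holoenzyme dissociation and a rise in polarization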
Target sequence (P31323 whole entry, looked up, other chains not shown, the tested form may be a part): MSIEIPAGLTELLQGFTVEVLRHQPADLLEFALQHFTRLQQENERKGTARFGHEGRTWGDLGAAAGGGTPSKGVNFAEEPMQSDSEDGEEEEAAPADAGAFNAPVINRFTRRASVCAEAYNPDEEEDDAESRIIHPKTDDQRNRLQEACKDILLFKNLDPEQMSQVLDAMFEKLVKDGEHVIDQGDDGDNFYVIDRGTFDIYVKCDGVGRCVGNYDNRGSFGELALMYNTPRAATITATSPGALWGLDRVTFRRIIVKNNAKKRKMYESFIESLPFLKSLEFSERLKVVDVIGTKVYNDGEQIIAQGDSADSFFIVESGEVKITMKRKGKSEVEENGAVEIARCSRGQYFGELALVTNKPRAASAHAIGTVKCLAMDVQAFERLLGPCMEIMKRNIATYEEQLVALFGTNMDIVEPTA
IDE act: human IDE activators in live cells, primary screen, fluorescence polarization, HEK cells, FAbeta-B substrate; activation, % at 5.96 µM; Insulin-degrading enzyme (Homo sapiens), P14735; FAbeta-B cleavage; 0% vehicle, 100% cell-free pure enzyme wells; actives 0.073% (n = 340,000);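 active means activation above the mean of all tested compounds plus 3 SD, set per screening campaign, cut at about 17% in these data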
Rin1-Abl confirm: Rin1-Abl binding inhibitor retest, confirmation, biochemical, TR-FRET; shares compounds with Rin1 Abl inh; purified proteins; inhibition, % at 7.35 µM; actives 49% (n = 1,300); AID 602124, 2011
GFP quench: GFP fluorescence inhibitors and quenchers, artefact control for Rin1-Abl interaction inhibitor project, biochemical | inhibition, % at 6.75 µM | shares compounds with Rin1 Abl inh | AID 602125, 2011 | inhibitors/quenchers counterscreen | actives 8.5% (n = 1,300);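 further: ABL1-eGFP fusion protein alone without its partner RIN1-SBP; 0% = protein with vehicle and 100% = wells lacking protein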
GFP quench dose: GFP fluorescence inhibitors and quenchers, dose response, artefact control for Rin1-Abl interaction inhibitor project, biochemical | 230 tested, under 10 active | AID 602182, 2012 | GFP fluorescence interference/quenching counterscreen | shares compounds with Rin1 Abl inh | IC50, µM; call rule not given here;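 further: ABL1-eGFP fusion protein alone without its RIN1 binding partner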
* marks the source's active call; other numbers are inactive results; . = no result shown. Unless noted, no stated cut-off is given here; in the data, active means inhibition above about 6.5%; inactive means the rest.

SMILES	eLon inh	Rin1 Abl inh	PKA-R1A act	IDE cell inh	PKA-R2B act	IDE act	Rin1-Abl confirm	GFP quench	others
Oc1ccc(/C=N/Nc2ccc(Cl)nn2)c(O)c1O	15	29*	-7	3	-1	-3	27*	17*
COc1ccc(CN2CCC(C)(Oc3ccc4c(c3)OCO4)C2)c2ccccc12 (stereo unspecified)	-2	-2	.	.	.	.	.	.
O=C(O)CCCCCCCC(=O)O	-11	-2	-12	-2	4	5	.	.
CCN(C(=O)COC(=O)c1cccc2ccccc12)c1c(N)n(Cc2ccccc2)c(=O)[nH]c1=O	-2	3	0	.	4	2	.	.
CN(CC(=O)Nc1cccc(C(F)(F)F)c1)C1=NS(=O)(=O)c2ccccc21	0	9.9*	-3	-2	10	1	4	-2
Cc1c(C(=O)Nc2nccs2)oc2ccc(Br)cc12	0	0	2	-3	2	4	.	.
CSC(=CC(=O)c1ccccc1)SC	3	2	-4	-2	-3	-5	.	.
O=C(O)C1CCCN1c1nc(-c2ccc(Cl)c(Cl)c2)cc(C(F)(F)F)n1 (stereo unspecified)	-2	0	6	2	-2	4	.	.
CC1(c2ccccc2)NC(=O)N(CC(=O)Nc2ccc3c(c2)CCC3)C1=O (stereo unspecified)	-4	8.2*	-4	-1	5	4	-2	1
CC(=O)c1c(C)cc(C)c(CSc2nnc(-c3ccco3)o2)c1C	0	5.4*	-15	5	-7	-1	-3	-2
O=C(NCc1ccco1)c1cnn2c1NC(c1ccccc1)CC2C(F)(F)F (stereo unspecified)	-1	2	-8	-5	-4	6	.	.
OC[C@@H]1CN(Cc2ccncc2)C[C@H](n2cnc3c(NC4CC4)ncnc32)O1	-3	7	.	.	.	.	.	.
CC(=O)NC1=NN(C(C)=O)C(C)(c2ccco2)S1 (stereo unspecified)	-10	8.7*	3	7	1	1	-3	1
C#CCO[C@@H]1C[C@H](n2ccc(NC(=O)c3ccccc3)nc2=O)O[C@@H]1CO	-3	10*	12	0	0	1	5	1
Cc1cc(C)cc(OCc2nnc(SCC(=O)N3CCCCC3)o2)c1	-13	2	3	1	-8	1	.	.
Oc1ccc(/C=N/Nc2ncnc3c2ncn3Cc2ccccc2)cc1O	-2	12*	6	-6	2	3	11*	9.1*
COCCn1nnnc1C(CC(C)C)N1CCN(c2nc3ccccc3s2)CC1 (stereo unspecified)	-3	9.3*	10	5	-14	2	-2	0
Cn1c2c(c(=O)n(C)c1=O)C(C(F)(F)F)(C(F)(F)F)N=C(c1ccccc1Cl)N2	1	0	-5	4	1	0	.	.
Cc1ccc(NC(=O)CCCCCC2NC(=O)NC2C)cc1 (stereo unspecified)	6	88*	-9	5	-11	-13	91*	0	GFP quench dose=>68
CC(=O)Nc1cc2c(nc1C)nc(C)n2Cc1ccc(Br)cc1	9	18*	6	-3	-9	-6	22*	-4	GFP quench dose=>68
Cc1ccc(/C=C2\Oc3c(ccc(O)c3CN3CCN(C)CC3)C2=O)cc1	-39	-3	-8	6	-15	-3	.	.
Cc1c(N)c(C(C)(C)C)cc(C(C)(C)C)c1[N+](=O)[O-]	7	0	-7	-3	-13	-2	.	.
O=C(NC1CCCC1)C(c1ccncc1)N(C(=O)c1csnn1)c1ccccc1 (stereo unspecified)	12	2	-5	-1	-9	1	.	.
CN=c1scc(-c2ccc(F)cc2)n1/N=C/c1ccc(O)c(O)c1	-13	2	-1	.	8	6	.	.
O=S(=O)(NC1CCCC1)c1ccc(S(=O)(=O)NC2CCCC2)cc1	6	-1	7	2	0	-3	.	.
SMILES	eLon inh	Rin1 Abl inh	PKA-R1A act	IDE cell inh	PKA-R2B act	IDE act	Rin1-Abl confirm	GFP quench	others
O=C1c2ccccc2C(=O)C1c1ccc(Cl)cc1	0	-4	12	5	-2	1	.	.
CC1=NN(c2ccc(C(=O)O)cc2)C(=O)/C1=C\c1ccc(OC(=O)c2cccs2)cc1	0	11*	-2	1	-5	5	-1	-1
COc1cc(Cl)ccc1OCc1cc(C(=O)N2CCCCC2c2cccnc2)no1 (stereo unspecified)	-4	10*	3	8	-6	1	1	0
O=c1[nH]c2ccccc2nc1C(F)(F)C(F)F	-2	-1	0	0	7	8	.	.
COc1ccc(CCC(=O)Nc2c(-c3ccc(N(C)C)cc3)[nH][nH]c2=O)cc1	0	32*	.	.	.	.	40*	-2	GFP quench dose=>68
Oc1c(N=Nc2ccc(F)cc2)ccc2ccccc12	-2	1	-3	-4	9	-4	.	.
Cc1ccc2cc(NC(=O)CC(CC(=O)O)c3ccccc3)ccc2n1 (stereo unspecified)	-7	8.6*	-6	1	-4	1	1	-1
COc1ccccc1N1CCN(Cc2cc(Br)c(O)c3ncccc23)CC1	10	9.7*	-8	15	-3	0	0	2
COc1cc(NC(=O)Cc2nn(C)c(=O)c3ccccc23)cc(OC)c1OC	3	-2	-17	6	-13	4	.	.
COCc1cc(CN2CCCC2)c(O)c2ncccc12	6	22*	-11	3	-5	5	5	-3
